Compound activity from PubChem.
DRV1 agonist: GPR32 (DRV1) agonism, beta-arrestin recruitment; CHO-K1 GPR32 beta-arrestin PathHunter luminescence, 90 min; zero percent set by DMSO-only wells; activation, % at 76.9 µM; AID 1346428; hit rate 2.5% among 48,000;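 active = activation of at least 60% and not above a set upper limit, about 1 call in 100 departs from these limits; inconclusive = activation of 40% to 60%, or above that upper limit; inactive = activation under 40%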; note: 0% is about no effect
Target sequence (O75388 whole entry, looked up): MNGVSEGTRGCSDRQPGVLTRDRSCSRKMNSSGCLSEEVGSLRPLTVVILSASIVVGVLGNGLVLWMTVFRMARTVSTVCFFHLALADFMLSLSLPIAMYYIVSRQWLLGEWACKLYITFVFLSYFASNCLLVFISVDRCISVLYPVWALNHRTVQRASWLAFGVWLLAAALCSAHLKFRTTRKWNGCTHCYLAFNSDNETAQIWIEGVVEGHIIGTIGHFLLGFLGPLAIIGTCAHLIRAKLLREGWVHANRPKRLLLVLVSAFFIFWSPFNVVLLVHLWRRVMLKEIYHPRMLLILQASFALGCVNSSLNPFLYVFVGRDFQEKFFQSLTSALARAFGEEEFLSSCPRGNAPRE
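Step 1: seed CHO-K1 GPR32 beta-arrestin cells, 2,500/well, overnight at 37 °C. Step 2: add compounds, 90 min at 37 °C. Step 3: detection reagent, 1 h ambient, then luminescence.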
NTMT1 inh: blocks human N-terminal methyltransferase 1 activity | NTMT1 MTase-Glo SAH luminescence, purified enzyme | Potency, µM (top dose mostly 114 µM), inactives show top-dose activity change, negative = inhibition, hits mostly inhibitors | hit rate 2.5% among 59,000;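 note: potency is the fitted concentration of half-maximal effect; plate controls were DMSO vehicle for no effect and no enzyme for full effect; nearly all actives have a fitted effect of over 65% in size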
Target sequence (Q9BV86 whole entry, looked up): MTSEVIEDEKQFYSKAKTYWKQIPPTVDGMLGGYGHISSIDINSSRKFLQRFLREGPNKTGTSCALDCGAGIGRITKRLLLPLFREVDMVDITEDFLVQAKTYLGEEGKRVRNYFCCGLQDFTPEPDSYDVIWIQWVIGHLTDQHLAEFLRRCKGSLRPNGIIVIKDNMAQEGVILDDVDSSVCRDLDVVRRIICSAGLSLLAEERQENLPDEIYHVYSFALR
HTT prom inh: inhibits huntingtin promoter activity | Potency, µM (series often up to 57.5 µM), inactives show at the top dose activity change, negative = inhibition, hits mostly inhibitors | HEK293 HTT promoter firefly luciferase reporter, 24 h | hit rate 0.93% among 48,000; note: potency is the fitted concentration of half-maximal effect; nearly all actives have a fitted effect of over 50% in size
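Firefly luciferase signal from promoter-reporter HEK293 cells was scaled between vehicle (0%) and zero RLU (-100%). Compounds were tested at final concentrations of up to 57.5 uM over 24 h at 37 degrees C. PTC124 at 50 uM final served as control inhibitor.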
HTT-AS act: activators of huntingtin-antisense promoter activity. HEK293 HTT-AS promoter firefly luciferase reporter, 24 h; response scale: percent change from vehicle, -100% = no light. Potency, µM (series often up to 57.5 µM), for inactives: at the highest dose activity change, positive = activation, actives largely listed as activators. AID 1508624. hit rate 0.24% among 48,000; note: potency is the fitted concentration of half-maximal effect; nearly all actives have a fitted effect of over 55% in size
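HEK293 luciferase promoter-reporter cells (2,500/well) plated 24 h, then compounds added at up to 57.5 uM final for 24 h at 37 °C. Firefly luminescence by Dual-Glo, normalized to vehicle (0%) and zero RLU (-100%).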
* hit, by the source's call; ? = inconclusive; nt = no result shown; ! = repeats disagree; [ ] = another dose, or the depositor's remark. Hits are enriched below; roughly 4.6% of the tested compounds scored in any of these assays. Unless noted, calls come from the whole dose curve; as a rule, active = well fitted curve in the direction sought with a large enough effect; inconclusive = small, poorly fitted or top-dose-only effect, or another doubt; inactive = no such curve, though single readings can be large; an effect the other way counts as inactive or inconclusive.

SMILES | DRV1 agonist | NTMT1 inh | HTT prom inh | HTT-AS act
Fc1ccc(N2CCN(c3ncnc4c3nc3n4CCCCC3)CC2)cc1 | 22 | 3% | 2.8µM* | -44%
CC1NC(=O)CNC(=O)C(C(C)C)NC(=O)C2CCCN2C(=O)C(C(C)C)NC(=O)C(Cc2c[nH]c3ccccc23)NC1=O (stereo not given) | nt | -4%[12.6 µM] | nt | nt
Cc1cc(NC(=O)Nc2nnc(C3CCCCC3)s2)ccc1Br | nt | -2% | nt | nt
O=C1OC2(c3ccccc31)c1cc(I)c(O)c(I)c1Oc1c2cc(I)c(O)c1I | -64 | 1µM* | -7% | -25%
CCC(Nc1ncnc2nc[nH]c12)c1nc2cccc(F)c2c(=O)n1-c1ccccc1 (stereo not given) | nt | 17%[57.5 µM] | nt | nt
COc1cc(Cl)c(C)cc1Nc1c2c(nc3ccccc13)CCC2 | -9 | -6% | ? | -43%
O=C(O)c1ccnc2cc(C(OCC3CCC(F)(F)CC3)c3ccccc3Cl)[nH]c12 (stereo not given) | nt | 16%[57.5 µM] | nt | nt
CCCCN1CC(c2nc3ccccc3n2CCCCOc2cccc(C)c2C)CC1=O (stereo not given) | 109* | 29% | ? | -38%
CCc1ccc(-n2nnc(-c3nsc(NC(=O)c4ccccc4Cl)n3)c2C)cc1 | 105* | -2% | -34% | -21%
COc1cc(S(=O)(=O)NCCc2c(C)[nH]c3ccccc23)c(C)cc1C | 78* | 0% | -14% | -20%
CCc1ccc(Sc2cc(C(=O)NCCCN3CCC(C)CC3)c3ccccc3n2)cc1 | 89* | -19% | -25% | -19%
CCC(C)CNCC(=O)N1CCC2SC=CC2C1COc1cccc(C)c1 (stereo not given) | nt | -6%[57.5 µM] | nt | nt
Cc1nc(-c2cccnc2)sc1CCNS(=O)(=O)c1ccc(F)cc1 | 2 | -2% | -11% | -13%
C/C=C/C=C/C(=O)OC1CC/C=C/C(O)C(O)C(CCC)OC1=O (stereo not given) | nt | -15%[29.8 µM] | nt | nt
Cc1ccc(-c2ccc(=O)n(CC(=O)N(C)CCc3ccco3)n2)cc1 | nt | 8% | nt | nt
Cc1ccccc1NC(=O)CSc1nc2ccc(NC(=O)CCc3ccccc3)cc2s1 | 4 | 10% | -5% | -17%
Cc1cc(C=CC#N)cc(C)c1Nc1nc(Nc2ccc3scnc3c2)c2[nH]cnc2n1 | nt | -15% | nt | nt
Cc1ccc(C(=O)NCCCCCC(=O)Nc2ccccc2N)cc1 | nt | 10%[29.8 µM] | nt | nt
CCN(CC)c1ccc(C(=C2C=CC(=[N+](CC)CC)C=C2)c2cc(S(=O)(=O)O)ccc2S(=O)(=O)[O-])cc1 | -78 | 28µM* | ? | -56%
COc1ccc(C2c3c(-c4ccc(F)cc4)n[nH]c3C(=O)N2c2ccccc2)cc1OC (stereo not given) | 1 | 14% | -2%[11.5 µM] | -15%
Cc1c(OCC(F)(F)F)ccnc1CS(=O)c1nc2ccccc2[nH]1 (stereo not given) | 60*! | 45µM*! | 15% | ?
C[N+](C)(C)CC[N+]1(C)Cc2c(Cl)c(Cl)c(Cl)c(Cl)c2C1 | ? | 7.9µM* | 11% | 0%
Cc1ccc(Cl)cc1-n1ncc2c(NCc3ccc(F)cc3)ncnc21 | 26 | -19% | ? | -28%
CCCNS(=O)(=O)Nc1ncnc(OCCOc2ncc(Br)cn2)c1-c1ccc(Br)cc1 | nt | 8.6µM*! | 16% | -7%
Cc1ccc(Nc2nccc(N(C)c3ccc4c(C)n(C)nc4c3)n2)cc1S(N)(=O)=O | ? | 16µM*! | -1% | -8%
SMILES | DRV1 agonist | NTMT1 inh | HTT prom inh | HTT-AS act
Cc1c(C(=O)Nc2ccc(C(=O)O)cc2)nnn1-c1ccccc1 | -12 | 0% | 2.5µM* | -91%
Fc1ccc(NCc2cccn2-c2nnc(N3CCOCC3)s2)cc1 | 67* | -4% | -4% | 4%
CCc1nc(C)cn1S(=O)(=O)c1ccc(Cl)c(Cl)c1OC | 19 | -14% | 13µM* | -89%
CC1=C(C(=O)Nc2ccon2)C2(CCCC2)N=C(Nc2nc3ccccc3o2)N1 | nt | 11% | nt | nt
CCCCC(=O)Nc1cccc(-c2nc3ccccc3s2)c1 | 92* | -4% | 33% | ?
CN(C)c1cnc2c(O)ccc(C(=O)O)c2c1 | nt | 13% | nt | nt
O=C1c2c(O[C@@H]3O[C@H](CO)[C@@H](O)[C@H](O)[C@H]3O)cc(O)cc2OC1(O)Cc1ccc(O)cc1 (stereo not given in full) | nt | -19%[29.8 µM] | nt | nt
Cc1ccc(C)c(CN2C(=O)C(O)(c3c[nH]c4ccccc34)c3ccccc32)c1 (stereo not given) | 84* | 17% | ? | -31%
CCOc1ccccc1CC1C(=O)Nc2ccc(Br)cc21 (stereo not given) | 73* | ? | 18µM* | -61%
COc1cc(OC)cc(N2CCN(C(=O)Nc3nc4cc(F)ccc4nc3OC)CC2)c1 | nt | 2% | nt | nt
COc1ccc(C2Nc3ccccc3C(=O)N2Cc2ccco2)cc1COc1c(C(C)C)cccc1C(C)C (stereo not given) | nt | 3% | nt | nt
Clc1ccc(N2CCN(c3ncnc4c3nc3n4CCCC3)CC2)cc1 | 14 | -3% | 1.4µM* | -90%
CC(C)=CCC(O)[C@](C)(O)C1[C@H](O)C[C@@]2(C)C3CC=C4C(C[C@H](O)[C@@H](O[C@@H]5O[C@H](CO)[C@@H](O)[C@H](O)[C@H]5O)C4(C)C)[C@]3(C)C(=O)C[C@]12C (stereo not given in full) | nt | 4%[12.6 µM] | nt | nt
Cc1ccc(Nc2ncnc3sc4c(c23)CCC(C)C4)cc1C (stereo not given) | ? | ? | -5% | -3%
Cc1ccc(Cl)cc1NC(=O)c1cnc(N2CCCCC2)c2ccccc12 | -12 | 89µM* | -5% | -21%
CO[C@@]1(NC(=O)C(C(=O)O)c2ccc(O)cc2)C(=O)N2C(C(=O)O)=C(CSc3nnnn3C)CO[C@@H]21 (stereo not given in full) | 63* | ? | 16% | 7%
Cc1ccc(NS(=O)(=O)c2cn(C)c(C)n2)c(Br)c1 | 35 | 8% | -2% | -11%
O=C(Nc1ccc(C(F)(F)F)cn1)N1CCN(c2ncccc2C(F)(F)F)CC1 | nt | 3%[57.5 µM] | nt | nt
CCCCCCCCCCCCCCCC(=O)O | -8 | 6%[57.5 µM] | -4% | 2%
COc1cc(=C2C=c3ccccc3=N2)[nH]/c1=C/c1[nH]c(C)cc1C | nt | 40µM* | nt | nt
CCCC(O)c1nc2ccccc2n1CCCCOc1ccc(OC)cc1 (stereo not given) | 91* | 6% | -36% | -36%
CC(C)C(C)(C)C(C)(C)C(C)(C)S | -34 | 32µM* | 10%[116 µM] | -5%[116 µM]
CC[C@@]1(O)C(=O)OCc2c1cc1n(c2=O)Cc2c-1nc1ccccc1c2CCNC(C)C | nt | 13%[12.6 µM] | nt | nt
Cc1cccc(NS(=O)(=O)c2ccc(-n3cccn3)cc2)c1C | 73* | ? | ? | -45%
C=C1CC[C@@H]2[C@@](C)(CO[C@@H]3O[C@H](CO)[C@@H](O)[C@H](O)[C@H]3O)[C@H](O)CC[C@@]2(C)[C@@H]1CC/C(C)=C/CO[C@@H]1O[C@H](CO)[C@@H](O)[C@H](O)[C@H]1O | nt | 4%[12.6 µM] | nt | nt
O=C(NCCCNc1nc(Nc2cccc(NC(=O)N3CCCC3)c2)ncc1I)c1cccs1 | nt | 40µM* | ? | -46%
COc1ccc(OCC(=O)Nc2ccc(-c3nc4cc(Cl)ccc4o3)cc2)cc1 | 3 | -9% | 105% | ?
Cc1cn([C@H]2C[C@H](N[S+](=O)([O-])Cc3cccc([N+](=O)[O-])c3)[C@@H](CO)O2)c(=O)[nH]c1=O | nt | 10% | nt | nt
CCC(=O)N1CCc2cc(CNS(=O)(=O)c3ccc(C(C)C)cc3)ccc21 | 109* | 6% | -24% | -31%
